Compound activity from PubChem.
A selection: hits, their analogues and other compounds. The true share with any hit is near 6.8%.
Pf Dd2 inh – P. falciparum Dd2 growth inhibition; AID 1159554; activity change, % at 10 µM; hit rate 2.3% among 94,000; SYBR Green, 72 h; stronger effect = lower value; in the data active = activity change below about -80%; inconclusive = no clear call, values can overlap the other calls
T cruzi growth-1 – blocks T. cruzi growth in NIH3T3 culture | T. cruzi beta-gal in NIH3T3, GalScreen luminescence, 90 h | inhibition, % at 8.34 µM | hit rate 5.9% among 77,000;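 active = mean inhibition above about 93%, with at least 55% of replicates each passing it, limit read from the data, passing the limit was not always enough; inconclusive = only one of those two conditions holds; inactive = neither condition holds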
C diff HTS – blocks growth of Clostridium difficile | Clostridium difficile clinical isolate growth, OD600, 24 h; stronger effect = lower value | growth activity, negative = inhibition, % at 16 µg/mL (by protocol) | hit rate 0.25% among 86,000 | AID 1259249;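 active = mean growth activity at or below -80% and every replicate also at or below -80%; inconclusive = mean at or below -80% but some replicate above -80%; inactive = mean growth activity above -80%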
T cruzi growth-2 – blocks T. cruzi growth in NIH3T3 host cells; shares compounds with T cruzi growth-1; T. cruzi beta-gal in NIH3T3, GalScreen luminescence, 90 h; inhibition, % at 8.35 µM; hit rate 72% among 5,600;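 active = mean replicate inhibition above about 95% and at least 55% of replicates individually reaching it, limit read from the data; inconclusive = only one of the two criteria is met; inactive = neither criterion is met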
T cruzi growth-3 – inhibitors of T. cruzi proliferation; shares compounds with T cruzi growth-1; T. cruzi beta-gal in NIH3T3, GalScreen luminescence, 90 h; inhibition, % at 2.09 µM; hit rate 21% among 5,600;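 active = mean inhibition above about 95%, with at least 55% of replicates also reaching it, limit read from the data; inconclusive = meets just one of the two conditions; inactive = meets neither condition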
3T3 cytotox – kills mouse NIH/3T3 fibroblasts. shares compounds with T cruzi growth-1. NIH/3T3 viability, CellTiter-Glo ATP luminescence, 90 h. cytotoxicity (signal decrease), % at 8.35 µM. hit rate 14% among 5,600. AID 651742;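 active = mean signal decrease across replicates above about 35% based on untreated-well scatter, with enough replicates individually passing, limit read from the data; inconclusive = no rule stated though some were filed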
NIH3T3 tox 2 – kills mouse NIH/3T3 fibroblasts; inhibition, % at 24.9 µM; NIH/3T3 viability, CellTiter-Glo ATP luminescence, 90 h; hit rate 56% among 5,600; shares compounds with T cruzi growth-1;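 active = mean loss of cell viability signal at or above a set limit, and enough replicates individually reaching it; inconclusive = meets only the mean limit or only the replicate share; inactive = meets neither condition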
Large screens that a line does not name were inactive (follow-up assays come after a bar, where shown).

C[C@H]1CCCCO[C@@H](CN(C)S(=O)(=O)c2cccs2)[C@@H](C)CN([C@@H](C)CO)C(=O)c2cc(NS(=O)(=O)c3ccccc3)ccc2O1	none
C[C@H]1CN([C@@H](C)CO)C(=O)Cc2cc(NS(=O)(=O)c3ccccc3)ccc2O[C@@H]1CN(C)Cc1ccncc1	none
C[C@H]1CN([C@@H](C)CO)C(=O)c2cccc(NC(=O)Nc3ccc(F)cc3)c2O[C@@H]1CN(C)Cc1ccc(Oc2ccccc2)cc1	T cruzi growth-1 inconclusive (no result: C diff HTS) | T cruzi growth-2 103 | T cruzi growth-3 inactive | 3T3 cytotox inactive | NIH3T3 tox 2 37
CN(C)C(=O)c1cccc(-c2ccc([C@@H]3[C@H](CO)N4CCCCN(C(=O)C5CCCC5)C[C@@H]34)cc2)c1	none
CCCNC(=O)N1C[C@H]2[C@@H](c3ccccc31)[C@@H](CO)N2Cc1cc(F)ccc1F	none
CC(C)NC(=O)N(C)C[C@@H]1Oc2c(NS(=O)(=O)c3ccccc3)cccc2C(=O)N([C@H](C)CO)C[C@H]1C	none
C[C@@H]1CN([C@H](C)CO)C(=O)c2cc(NS(=O)(=O)c3ccc(F)cc3)ccc2O[C@@H](C)CCCCO[C@H]1CN(C)S(=O)(=O)c1ccc(Cl)cc1	T cruzi growth-1 inconclusive | T cruzi growth-2 105.1 | T cruzi growth-3 113.2 | 3T3 cytotox inactive | NIH3T3 tox 2 inactive
Cc1noc(C)c1NC(=O)Nc1ccc2c(c1)C(=O)N([C@@H](C)CO)C[C@@H](C)[C@@H](CN(C)Cc1ccc(C(F)(F)F)cc1)OCCCC[C@@H](C)O2	none
Cc1ccc(S(=O)(=O)Nc2ccc3c(c2)C(=O)N([C@@H](C)CO)C[C@H](C)[C@H](CN(C)S(=O)(=O)c2ccc(F)cc2)OCCCC[C@H](C)O3)cc1	T cruzi growth-1 116 | T cruzi growth-2 104 | T cruzi growth-3 inactive | 3T3 cytotox inactive | NIH3T3 tox 2 inactive
Cc1ccc(-c2ccc3c(c2)O[C@@H](CN(C)Cc2ccncc2)[C@@H](C)CN([C@@H](C)CO)S3(=O)=O)cc1	T cruzi growth-1 120 | T cruzi growth-2 inactive | T cruzi growth-3 inactive | 3T3 cytotox 64 | NIH3T3 tox 2 90
C[C@@H](O)C#Cc1ccc([C@@H]2[C@H]3CN(C(=O)c4cccc(F)c4)CCCCN3[C@H]2CO)cc1	none
O=C(C[C@H]1C[C@H]2c3cc(NC(=O)NC4CCCC4)ccc3O[C@H]2[C@@H](CO)O1)NCC1CC1	none
COc1ccccc1CNC(=O)C[C@H]1C[C@H]2c3cc(NC(=O)C4CCC4)ccc3O[C@H]2[C@@H](CO)O1	none (no result: C diff HTS)
C[C@@H]1CN([C@@H](C)CO)C(=O)c2c(c3ccccc3n2C)-c2ccccc2CO[C@@H]1CN(C)C(=O)Nc1ccnc(N2CCOCC2)c1	none (no result: T cruzi growth-1)
C[C@@H]1CN([C@H](C)CO)C(=O)Cc2cc(NC(=O)Nc3ccc(C(F)(F)F)cc3)ccc2O[C@@H]1CN(C)Cc1ccc(C(=O)Nc2ccccc2N)cc1	T cruzi growth-1 inconclusive | T cruzi growth-2 99.7 | T cruzi growth-3 105.6 | 3T3 cytotox 55.4 | NIH3T3 tox 2 96.7
OC[C@H]1[C@H](c2ccc(C#Cc3ccccc3F)cc2)[C@@H]2CN(Cc3cncnc3)CCCCN12	T cruzi growth-1 113.5 | T cruzi growth-2 99.1 | T cruzi growth-3 inactive | 3T3 cytotox inconclusive | NIH3T3 tox 2 105.5
COc1ccccc1C#Cc1ccc2c(c1)O[C@@H](CN(C)Cc1ccccc1)[C@@H](C)CN([C@@H](C)CO)S2(=O)=O	T cruzi growth-1 122 | T cruzi growth-2 104 | T cruzi growth-3 106 | 3T3 cytotox inactive | NIH3T3 tox 2 inactive
C[C@H](CO)N1C[C@H](C)[C@@H](CN(C)Cc2ccc3c(c2)OCO3)OCCCC[C@H](C)Oc2ccc(NC(=O)Nc3ccc(F)cc3)cc2C1=O	T cruzi growth-1 103 | T cruzi growth-2 100 | T cruzi growth-3 inactive | 3T3 cytotox inactive | NIH3T3 tox 2 43
COc1ccc(S(=O)(=O)N(C)C[C@@H]2OCCCC[C@H](C)Oc3ccc(NS(=O)(=O)c4ccccc4)cc3C(=O)N([C@H](C)CO)C[C@@H]2C)cc1	none (no result: Pf Dd2 inh)
C[C@H](CO)N1C[C@H](C)[C@H](CN(C)C(=O)Nc2cc(F)ccc2F)Oc2cc(-c3cccc(C#N)c3)ccc2S1(=O)=O	none (no result: T cruzi growth-1)
C[C@@H]1CN([C@@H](C)CO)C(=O)c2cc(NC(=O)Nc3ccc(C(F)(F)F)cc3)ccc2O[C@@H]1CN(C)S(=O)(=O)c1cccs1	none (no result: C diff HTS)
O=C(C[C@H]1C=C[C@H](NC(=O)C2CCOCC2)[C@H](CO)O1)Nc1nccs1	none (no result: T cruzi growth-1)
C[C@@H]1CN([C@H](C)CO)S(=O)(=O)c2ccc(-c3ccc(F)cc3)cc2O[C@@H]1CN(C)C(=O)Nc1ccccc1F	T cruzi growth-1 110 | T cruzi growth-2 110 | T cruzi growth-3 inactive | 3T3 cytotox inactive | NIH3T3 tox 2 37
Cc1cc(C(=O)Nc2cccc3c2O[C@H](CN(C)C)[C@@H](C)CN([C@H](C)CO)C3=O)n(C)n1	none
C[C@@H]1CCCCO[C@H](CN(C)CC2CC2)[C@H](C)CN([C@@H](C)CO)C(=O)c2cc(NS(C)(=O)=O)ccc2O1	none
COCC(=O)Nc1ccc2c(c1)C(=O)N(C)C[C@H](OC)[C@H](C)CN(Cc1cc(F)ccc1F)[C@H](C)CO2	T cruzi growth-1 105 (no result: C diff HTS) | T cruzi growth-2 inactive | T cruzi growth-3 inactive | 3T3 cytotox inactive | NIH3T3 tox 2 inconclusive
C[C@@H]1CCCCO[C@H](CN(C)C(=O)Nc2ccc(C(F)(F)F)cc2)[C@H](C)CN([C@H](C)CO)C(=O)c2cc(NC(=O)Cc3ccccc3)ccc2O1	Pf Dd2 inh -85.7, T cruzi growth-1 inconclusive | T cruzi growth-2 109.5 | T cruzi growth-3 106.6 | 3T3 cytotox inactive | NIH3T3 tox 2 56.2
C[C@@H]1CN([C@H](C)CO)C(=O)c2cc(NC(=O)Nc3ccccc3)ccc2O[C@@H](C)CCCCO[C@H]1CN(C)S(=O)(=O)c1ccccc1	none (no result: C diff HTS)
C[C@@H]1CN([C@@H](C)CO)C(=O)Cc2cc(NS(=O)(=O)c3ccccc3)ccc2O[C@@H]1CN(C)Cc1ccc2c(c1)OCO2	none
C[C@@H]1CN([C@H](C)CO)C(=O)c2cc(NS(=O)(=O)c3ccc(F)cc3)ccc2O[C@@H]1CN(C)Cc1ccc(C(=O)Nc2ccccc2N)cc1	none
C[C@H](O)C#Cc1ccc2c(c1)O[C@H](CN(C)C(=O)CC1CC1)[C@H](C)CN([C@@H](C)CO)S2(=O)=O	none (no result: Pf Dd2 inh)
COc1ccc(CN(C)C[C@@H]2OCCCC[C@@H](C)Oc3ccc(NC(=O)Nc4ccc5c(c4)OCO5)cc3C(=O)N([C@@H](C)CO)C[C@@H]2C)cc1	T cruzi growth-1 inconclusive (no result: C diff HTS) | T cruzi growth-2 108 | T cruzi growth-3 98 | 3T3 cytotox inactive | NIH3T3 tox 2 53
C[C@H]1CN([C@@H](C)CO)C(=O)c2cc(-c3cccnc3)cnc2O[C@H]1CN(C)C(=O)C1CCOCC1	none
C[C@H](NC(=O)[C@H]1[C@H](CO)[C@H]2Cn3c(cccc3=O)[C@@H]1N2C(=O)C1CCC1)c1ccccc1	none (no result: Pf Dd2 inh)
C[C@H]1CCCCO[C@H](CN(C)C(=O)Nc2ccc(C(F)(F)F)cc2)[C@@H](C)CN([C@@H](C)CO)C(=O)c2cc(NS(C)(=O)=O)ccc2O1	T cruzi growth-1 97 | T cruzi growth-2 113 | T cruzi growth-3 inactive | 3T3 cytotox inactive | NIH3T3 tox 2 51
COc1ccc(S(=O)(=O)N(C)C[C@@H]2OCCCC[C@@H](C)Oc3ccc(NS(=O)(=O)c4ccc(Cl)cc4)cc3C(=O)N([C@H](C)CO)C[C@H]2C)cc1	none (no result: T cruzi growth-1)
